Compound activity deposited in PubChem by several laboratories.
Beta cell apopt: beta cell apoptosis inhibition | INS-1E cytokine-induced death, ATP luminescence, 48 h; percent of positive-control rescue, neutral wells zero | protection from apoptosis, % (test concentration not listed) | 300,000 tested, 0.8% active;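 active = Every replicate reaches about 75%, or at least half do and their mean reaches it too, limit read from the data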;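 note: 0% = cytokine-treated negative control wells and 100% = positive control rescue; higher means more ATP so stronger rescue from cytokine killing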
Mdm2-MdmX inh: inhibitors of human Mdm2/MdmX interaction; 330,000 tested, 3% active; SaOS-2 split-luciferase Mdm2/MdmX complementation, luminescence; inhibition, % at 8 µM; O15151+Q00987;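 active = inhibition of at least 50% at 8 µM in the primary screen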
PP1 counter: blocks human PP1-alpha phosphatase, a PP5 counter-screen | P62136 | purified PP1alpha, OMFP fluorescence | inhibition, % at 6.7 µM | 320,000 tested, 0.9% active;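 active = inhibition above the mean inhibition of all tested compounds plus 3 SD, computed separately for each screening campaign, cut at about 15% in these data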
Target sequence (P62136 whole entry, looked up): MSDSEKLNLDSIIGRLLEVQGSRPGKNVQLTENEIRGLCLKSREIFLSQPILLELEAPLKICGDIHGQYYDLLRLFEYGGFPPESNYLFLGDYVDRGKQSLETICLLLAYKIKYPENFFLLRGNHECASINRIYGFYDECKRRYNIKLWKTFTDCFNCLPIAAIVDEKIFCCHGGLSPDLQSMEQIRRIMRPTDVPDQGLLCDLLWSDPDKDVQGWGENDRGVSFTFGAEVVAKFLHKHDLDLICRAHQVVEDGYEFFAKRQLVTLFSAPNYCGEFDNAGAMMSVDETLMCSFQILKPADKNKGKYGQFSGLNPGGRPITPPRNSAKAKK
Calb FLC: affects C. albicans growth with fluconazole. AID 1979. 300,000 tested, 0.57% active. C. albicans CaCi-2 (fluconazole-resistant clinical isolate) + fluconazole, Alamar Blue growth, 48 h. growth inhibition, % (concentration not given with the values);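 active = growth inhibition above about 58% in most replicates, limit read from the data, passing the limit was not always enough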;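 note: all wells also contain fluconazole at 8 µg/ml as a sub-toxic cotreatment; 0% = median of DMSO wells and 100% = median of geldanamycin control wells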
CSC inhib: cancer stem cell inhibition; cancer stem cell-like cells viability, luminescence; inhibition, % at 7.5 µM; 300,000 tested, 1.1% active; in the data active = inhibition above about 75%; tested in HMLE shEcad cells
PP5 primary: inhibitors of human protein phosphatase 5 (PP5); P53041; purified PP5c, OMFP substrate fluorescence; inhibition, % at 6.7 µM; 320,000 tested, 0.18% active; AID 1987;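 active = inhibition above the campaign's mean inhibition across all tested compounds plus 3 SD, cut at about 9.5% in these data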;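 note: 0% = DMSO only and 100% = 100 µM cantharidin control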
Mdm2 MdmX conf: human Mdm2/MdmX binding inhibition, confirmed; shares compounds with Mdm2-MdmX inh; luminescent assay; inhibition, % at 8 µM; 10,000 tested, 55% active; AID 489028; in the data active = inhibition above about 40%
FLuc counter: counter-screen for Mdm2/MdmX inhibitors: full-length luciferase. shares compounds with Mdm2-MdmX inh. SaOS-2 full-length luciferase counterscreen, luminescence. inhibition, % at 8 µM. 6,200 tested, 77% active;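 active = mean inhibition at 8 µM reaching about 37%, which flags the compound as non-specific, limit read from the data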;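 note: p53-null SaOS-2 cells with luciferase driven by a doxycycline-inducible promoter; compound on cells about two nights before reading with doxycycline added after day one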
The depositor's hits bear a star; x = no result given. Shown are actives, neighbours in structure and some others; about 4.9% of the full set was active somewhere.

SMILES	Beta cell apopt	Mdm2-MdmX inh	PP1 counter	Calb FLC	CSC inhib	PP5 primary	Mdm2 MdmX conf	FLuc counter
COc1ccccc1-c1cc(C(=O)N/N=C/c2ccc(C)s2)c2ccccc2n1	8	71*	-1	4	-11	5	5	x
CC(=O)c1ccc(NC(=O)c2cc(C)nc3ccccc23)cc1	2	-21	-3	-9	3	-2	x	x
CO/N=C/NC(=O)N1OC[C@@H]2COc3ccc4ccccc4c3[C@@H]21	-1	22	-3	3	-18	3	x	x
COc1ccc(C(=O)Nc2ccc3c(c2)n(C)c(=O)n3C)cc1OC	-6	42	-3	0	-10	2	x	x
CC(C)CNC(=S)N(CCCO)Cc1cc2cc3c(cc2[nH]c1=O)OCO3	4	-15	-4	6	-9	1	x	x
CC(C)(C)N=C1NN=C(c2ccc(S(=O)(=O)N3CCCCC3)cc2)CS1	x	5	-3	-10	-2	1	x	x
O=S(=O)(c1ccc(NC(=S)N/N=C/c2c3ccccc3cc3ccccc23)cc1)N1CCOCC1	-1	58*	10	x	7	4	9	x
COc1ccc(OC)c(NC(=O)c2cc(-c3cc(Cl)ccc3O)n[nH]2)c1	35	88*	10	-46	62	0	75*	42*
Cc1cc(C)c(NC(=O)CNC(=O)COC(=O)Cc2ccccc2C)c(C)c1	0	-27	-2	x	-4	1	x	x
O=C(CCCN1C(=O)/C(=C\c2ccco2)SC1=S)Nc1ccc2ccccc2c1	-8	60*	3	-4	86*	2	35	98*
c1ccc(CNc2ncnc3c2cnn3Cc2ccccc2)cc1	24	58*	-3	5	48	1	55*	70*
COc1cccc(CN2CC(C(=O)NCCCCc3ccccn3)CCC2=O)c1 (stereo not drawn)	-1	-6	x	6	-4	x	x	x
CCN1C(=O)C(CC(=O)Nc2ccc(Br)cc2)N(CCCc2ccccc2)C1=S (stereo not drawn)	27	84*	3	21	-15	6	7	x
O=C(Cc1c(Cl)cccc1Cl)NCCc1ccc(Cl)cc1	-6	16	-4	-14	-19	2	x	x
CCOc1ccc(C(=O)Nc2ccc(NC(=O)c3cccs3)cc2)cc1[N+](=O)[O-]	-1	54*	-6	33	-5	-2	9	x
CCc1cccc(NS(=O)(=O)c2c(C)nc3sc(CC)nn3c2=O)c1	-8	53*	-2	x	6	3	2	x
CC1CN(CC(=O)Nc2ccc([N+](=O)[O-])cc2Br)CC(C)O1 (stereo not drawn)	-4	-39	2	-5	5	0	x	x
CCOC(=O)C1=C(C)N=c2s/c(=C/c3cccc([N+](=O)[O-])c3O)c(=O)n2C1c1cc(OC)c(OC)c(OC)c1 (stereo not drawn)	-3	52*	2	-5	9	2	9	x
COc1ccc(Cl)cc1N1C(=O)CC(Sc2ccccc2N)C1=O (stereo not drawn)	-6	12	1	-4	-1	2	x	x
O=C(NC1CCCCC1)c1ccc(S(=O)(=O)c2ccccc2Cl)c([N+](=O)[O-])c1	-4	77*	0	-1	10	2	66*	17
Cc1ccccc1-c1nnn(CC(=O)Nc2ccc3c(c2)OCCO3)n1	-15	3	0	-8	12	2	x	x
Nc1[nH]n(-c2ccccc2)c(=O)c1N=Nc1ccc2ncsc2c1	-8	-21	-7	-2	37	7	x	x
CCC/C(C#Cc1cc(OC)cc(OC)c1)=C1/c2ccccc2C(=O)N1c1ccccc1	1	24	x	x	11	x	x	x
Cc1cccc(OCCNC(=O)c2ccc(Oc3ccc(C(F)(F)F)cc3[N+](=O)[O-])cc2)c1	x	50*	-1	-3	20	4	26	x
CC(C)C[C@@H](CO)N(Cc1ccccc1)S(=O)(=O)N(Cc1ccccc1)[C@H](CO)CC(C)C	31	81*	8	x	125*	8	19	x
COc1cc2nc(Nc3ccc(C)c(C)c3)nc(N)c2cc1OC	6	87*	5	-11	9	0	18	x
COc1cc(/C=N/NC(=O)Cn2nc([N+](=O)[O-])cc2C)cc(Br)c1OCc1ccccc1	8	17	3	0	-10	4	x	x
